Columns and labels:
Format in all cases: functional
Plasmodium falciparum [1] = assay: GSK_TCMDC: Inhibition of Plasmodium falciparum 3D7 in whole red blood cells, using parasite LDH activity as an index of growth. Test compounds present at 2uM
Plasmodium falciparum [2] = assay: GSK_TCMDC: Inhibition of Plasmodium falciparum Dd2 in whole red blood cells, using parasite LDH activity as an index of growth. Test compounds present at 2uM
HepG2 = assay: GSK_TCMDC: Percent inhibition of human HepG2 cell line. Test compounds present at 10uM.

| Structure (SMILES) | Inhibition (Plasmodium falciparum [1]) | Inhibition (Plasmodium falciparum [2]) | Inhibition (HepG2) |
| --- | --- | --- | --- |
| CCCC(C)Nc1nc(C)cc(N[C@@H](Cc2ccccc2)C(=O)NCCOc2ccccc2)n1.O=C(O)C(F)(F)F (some centres undefined) | 100% | 68% | 10% |
| Cc1onc(-c2ccccc2)c1C(=O)Nc1nc(-c2ccccn2)nc2ccsc12 | 97% | 78% | 23% |
| Cc1cc(O)c(-c2cccc(Oc3ccc(Cl)cc3)c2)c(C)n1 | 96% | 95% | 0% |
| CN(Cc1cccc(O)c1)C1CCN(c2cc(NC(=O)c3ccc(F)cc3)ccn2)C1.O=C(O)C(F)(F)F (centres undefined) | 91% | 6% | 5% |
| COc1ccc(CC(Cc2ccc(OC)cc2)NCC(O)c2cccc(Cl)c2)cc1 (centres undefined) | 100% | 98% | 11% |
| CCCC(CNCc1cccc(C)c1)CNc1cc(=O)c2ccccc2[nH]1 (centres undefined) | 99% | 89% | 0% |
| CC(Cc1ccc(NC(=O)c2ccc(CNCCc3ccccc3)cc2)cc1)NCCc1cccc(Cl)c1.Cl (centres undefined) | 100% | 99% | 100% |
| CC(=O)N[C@H](C(=O)Nc1ccc(-c2cccc(-c3nc4cccc(C)c4[nH]3)c2)cc1)C(C)C | 89% | 10% | 9% |
| COc1ccc(-c2ccc(NC(=O)c3cccc(C#N)c3)cc2)cc1CN1CCCC(C(N)=O)C1.O=C(O)C(F)(F)F (centres undefined) | 98% | 44% | 12% |
| O=S(=O)(c1cc(Cl)c(Cl)cc1Cl)N1CCCCC(c2ccc(C(F)(F)F)cc2)=N1 | 98% | 99% | 9% |
| CCN(CCCN1CCCCC1)c1cc(C)nc(Nc2ccc(Br)cc2F)n1.O=C(O)C(F)(F)F | 95% | 24% | 32% |
| COc1ccc(Cl)cc1-c1nc(C(=O)NCCN2CCCCC2)c(C)s1.O=C(O)C(F)(F)F | 97% | 10% | 16% |
| CN(CC(=O)Nc1cc(C(F)(F)F)ccc1-n1cncn1)Cc1nc2ccccc2s1 | 87% | 64% | 3% |
| O=C(/C=C/c1cccc(OC(F)(F)F)c1)NCCCCCN1CCC(c2c[nH]c3ccccc23)CC1 | 93% | 13% | 27% |
| COc1ccc(-c2ccc(NC(=O)c3cccc(Cl)c3)c(F)c2)cc1CN1CCCN(C)CC1.O=C(O)C(F)(F)F | 100% | 42% | 43% |
| COc1ccc2c(c1)[nH]c1c(/C=C/c3ccc([N+](=O)[O-])cc3)nccc12 | 100% | 63% | 4% |
| CCOc1cc(C(=O)Nc2ccc3nc(N4CCCCC4)cc(C)c3c2)cc(OCC)c1OCC | 100% | 2% | 26% |
| O=C(CC1SC(N2N=C(c3cccs3)CC2c2ccccc2)=NC1=O)Nc1ccc(Cl)cc1 (centres undefined) | 83% | 88% | 18% |
| CCOc1ccc(-c2nonc2NC(=O)c2ccccc2)cc1OCC | 99% | 100% | 6% |
| O=C(NCCc1ccc(Cl)c(Cl)c1)C1CCCN(C(=O)c2ccc(O)c(-c3ccc(Cl)c(Cl)c3)c2)C1 (centres undefined) | 96% | 65% | 0% |
| COc1ccc(CNC(=O)C2Cc3ccccc3CN2Cc2ccc3ccccc3c2)cc1 (centres undefined) | 96% | 84% | 15% |
| CCCCNCc1ccc(OCc2cccc(COc3ccc(CNCCCC)cc3)c2)cc1.Cl | 100% | 35% | 98% |
| CCOC(=O)c1ccc2[nH]c(-c3ccc(C(=O)NC4CCN(Cc5ccccc5)CC4)s3)nc2c1 | 100% | 95% | 32% |
| CCn1c(C=Cc2cc(Br)ccc2O)nc2ccccc2c1=O | 95% | 95% | 6% |
| Cc1cc(C(F)(F)F)nn1-c1ccc(NC(=O)c2ccco2)cc1 | 94% | 93% | 14% |
| COc1ccc(Nc2nc(NCc3cccnc3)cc(-c3ccc(OC)cc3)n2)cc1 | 89% | 16% | 0% |
| Cl.O=C(/C=C/c1ccccc1F)NC1CCC(CCN2CCc3ccc(-c4cccnc4)cc3CC2)CC1 (centres undefined) | 92% | 5% | 34% |
| Cl.c1ccc(CN2CCN(CCNc3c4ccccc4nc4ccccc34)CC2)cc1 | 100% | 97% | 44% |

From ChEMBL document CHEMBL1157539, “Thousands of chemical starting points for antimalarial lead identification” (Nature, 2010)
